{
  "source": "PubChem BioAssay AID624255",
  "about": "(Broad Institute, 2012)",
  "note": "Screen size: about 77,000 compounds; about 4,600 (6%) were called active. Another 1% or so got no clear call; they are omitted.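 Rule for the calls: active = mean inhibition above about 93%, with at least 55% of replicates each passing it (limit read from the data, passing the limit was not always enough); inconclusive = only one of those two conditions holds; inactive = neither condition holds.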 Only a selection was taken, and actives are over-represented in it overall.",
  "data": [
    {"experiment": "growth inhibition of T. cruzi in host fibroblasts – cell-based, beta-gal Tulahuen parasites, NIH3T3 host, luminescence, primary screen (AID 624255)", "settings": "T. cruzi beta-gal in NIH3T3, GalScreen luminescence, 90 h; at 8.34 µM; active compounds read high", "values": [
      {"smiles": "COc1cccc(S(=O)(=O)Nc2ccc3c(c2)[C@H]2C[C@H](CC(=O)N4CCCCC4)O[C@@H](CO)[C@H]2O3)c1", "inhibition": "32.8% (inactive)"},
      {"smiles": "C[C@H](O)C#Cc1ccc([C@H]2[C@H](CO)N3CCCCN(C(=O)c4ccc(F)cc4)C[C@@H]23)cc1", "inhibition": "66.2% (inactive)"},
      {"smiles": "C[C@H]1CN([C@@H](C)CO)S(=O)(=O)c2ccc(C#Cc3cccc(F)c3)cc2O[C@@H]1CN(C)S(=O)(=O)c1cn(C)cn1", "inhibition": "102% (active)"},
      {"smiles": "C[C@@H]1CN([C@H](C)CO)C(=O)c2cc(NC(=O)Nc3ccc(F)cc3)ccc2O[C@@H](C)CCCCO[C@H]1CN(C)Cc1ccc(Cl)c(Cl)c1", "inhibition": "102% (active)"},
      {"smiles": "C[C@@H]1CN([C@H](C)CO)C(=O)Cc2cc(NC(=O)Cc3ccccc3)ccc2O[C@H]1CN(C)Cc1ccc(Oc2ccccc2)cc1", "inhibition": "99.8% (active)"},
      {"smiles": "COCC(=O)Nc1ccc2c(c1)C(=O)N(C)C[C@H](OC)[C@@H](C)CN(C(=O)c1cnccn1)[C@H](C)CO2", "inhibition": "7.73% (inactive)"},
      {"smiles": "N#C[C@@H]1[C@@H](c2ccc(C3=CCCC3)cc2)[C@@H](CO)N1C(=O)C1CCCC1", "inhibition": "34.1% (inactive)"},
      {"smiles": "COc1ccc(NC(=O)Nc2ccc3c(c2)C(=O)N([C@H](C)CO)C[C@H](C)[C@@H](CN(C)Cc2ccc(C(=O)O)cc2)OCCCC[C@H](C)O3)cc1", "inhibition": "51% (inactive)"},
      {"smiles": "COc1ccc(S(=O)(=O)N(C)C[C@H]2Oc3ccc(NC(=O)Nc4ccccc4)cc3CC(=O)N([C@H](C)CO)C[C@@H]2C)cc1", "inhibition": "-16.8% (inactive)"},
      {"smiles": "O=C(C[C@H]1C[C@H]2c3cc(NC(=O)Cc4ccncc4)ccc3O[C@H]2[C@@H](CO)O1)NCc1cccc(F)c1", "inhibition": "-15.1% (inactive)"},
      {"smiles": "C[C@@H]1CN([C@H](C)CO)C(=O)c2cc(NC(=O)Nc3ccc4c(c3)OCO4)ccc2O[C@H]1CN(C)Cc1ccc(-c2ccccc2)cc1", "inhibition": "70.1% (inactive)"},
      {"smiles": "CN(C)C(=O)c1ccc(-c2ccc([C@@H]3[C@@H](CO)N4CCCCN(Cc5cncnc5)C[C@@H]34)cc2)cc1", "inhibition": "55.5% (inactive)"},
      {"smiles": "COCC(=O)N1CC[C@H]2[C@H](CO)Nc3ccc(-c4ccc(C(=O)N(C)C)cc4)cc3[C@H]21", "inhibition": "90.6% (inactive)"},
      {"smiles": "CCS(=O)(=O)N1CCCCN2[C@@H](CO)[C@@H](c3ccc(-c4ccccc4)cc3)[C@@H]2C1", "inhibition": "93.7% (active)"},
      {"smiles": "CN1C(=O)c2cc(NC(=O)c3ccccc3)ccc2OC[C@@H]2O[C@@H](CC(=O)NC3CCCC3)CC[C@H]21", "inhibition": "18.9% (inactive)"},
      {"smiles": "O=S(=O)(Cc1ccccc1)N1CCCCN2[C@H](CO)[C@@H](c3ccc(-c4cncnc4)cc3)[C@H]2C1", "inhibition": "91% (inactive)"},
      {"smiles": "C[C@@H]1CN([C@@H](C)CO)S(=O)(=O)c2ccc(C#CCC3CCCC3)cc2O[C@H]1CN(C)C(=O)CC1CC1", "inhibition": "116% (active)"},
      {"smiles": "COc1ccc(NC(=O)N[C@H]2C=C[C@H](CC(=O)NCc3ccccn3)O[C@H]2CO)cc1", "inhibition": "-16.1% (inactive)"},
      {"smiles": "Cc1ccc(S(=O)(=O)N[C@H]2CC[C@@H](CC(=O)NCc3ccc(Cl)c(Cl)c3)O[C@H]2CO)cc1", "inhibition": "64.8% (inactive)"},
      {"smiles": "O=C(C[C@H]1C=C[C@H](NC(=O)NC2CCCCC2)[C@H](CO)O1)NCc1ccccc1", "inhibition": "-29.6% (inactive)"},
      {"smiles": "O=C(Nc1cc(F)ccc1F)N1CCCCN2[C@H](C1)[C@H](c1ccc(-c3cccnc3)cc1)[C@@H]2CO", "inhibition": "89.5% (inactive)"},
      {"smiles": "C[C@@H]1CCCCO[C@H](CN(C)S(=O)(=O)c2ccc(F)cc2)[C@H](C)CN([C@@H](C)CO)C(=O)c2cc(NS(=O)(=O)c3ccccc3)ccc2O1", "inhibition": "112% (active)"},
      {"smiles": "CCNC(=O)C[C@@H]1CC[C@@H]2[C@@H](COc3ccc(NC(=O)Nc4ccccc4F)cc3C(=O)N2C)O1", "inhibition": "19.6% (inactive)"},
      {"smiles": "CN1C(=O)c2cc(NC(=O)c3cnccn3)ccc2OC[C@@H]2O[C@H](CC(=O)NC3CCC3)CC[C@@H]21", "inhibition": "7.25% (inactive)"},
      {"smiles": "CCCC#Cc1ccc([C@@H]2[C@@H](C#N)N(C(=O)C3CCCC3)[C@@H]2CO)cc1", "inhibition": "102% (active)"},
      {"smiles": "CC(C)CC#Cc1ccc2c(c1)O[C@@H](CN(C)C(=O)c1ccccc1F)[C@H](C)CN([C@H](C)CO)S2(=O)=O", "inhibition": "54% (inactive)"},
      {"smiles": "CCCC(=O)Nc1ccc2c(c1)OC[C@H](C)N(CCC)C[C@@H](C)[C@@H](OC)CN(C)C2=O", "inhibition": "-74.1% (inactive)"},
      {"smiles": "C[C@@H]1CN([C@H](C)CO)C(=O)c2cc(C#CCN(C)C)cnc2O[C@H]1CN(C)C(=O)Cc1ccncc1", "inhibition": "67.2% (inactive)"},
      {"smiles": "CCCNC(=O)[C@H]1[C@H](CO)[C@H]2Cn3c(ccc(C4=CCCC4)c3=O)[C@H]2N1C(=O)CC1CC1", "inhibition": "-12.5% (inactive)"},
      {"smiles": "C[C@@H]1CCCCO[C@H](CN(C)C(=O)CCC(F)(F)F)[C@H](C)CN([C@H](C)CO)C(=O)c2cc(NS(C)(=O)=O)ccc2O1", "inhibition": "107% (active)"},
      {"smiles": "C/C=C/c1ccc([C@H]2[C@@H](CO)N(C(=O)Cc3ccncc3)[C@@H]2CNC(C)=O)cc1", "inhibition": "13.1% (inactive)"},
      {"smiles": "C[C@@H]1CCCCO[C@H](CN(C)Cc2ccccc2)[C@@H](C)CN([C@H](C)CO)C(=O)c2cc(NS(=O)(=O)c3ccc(Cl)cc3)ccc2O1", "inhibition": "-26.9% (inactive)"},
      {"smiles": "O=C(Nc1ccccc1)N[C@H]1CC[C@H](CCNC(=O)c2ccccc2F)O[C@H]1CO", "inhibition": "22.8% (inactive)"},
      {"smiles": "Cc1ccc(S(=O)(=O)N(C)C[C@H]2OCCCC[C@@H](C)Oc3ccc(NS(C)(=O)=O)cc3C(=O)N([C@H](C)CO)C[C@@H]2C)cc1", "inhibition": "-8.39% (inactive)"},
      {"smiles": "C[C@@H]1CCCCO[C@H](CN(C)CC2CCCCC2)[C@H](C)CN([C@H](C)CO)C(=O)c2cc(NC(=O)Nc3ccc(F)cc3)ccc2O1", "inhibition": "71.7% (inactive)"},
      {"smiles": "O=C(Nc1ccccc1F)N1CCCCN2[C@H](CO)[C@@H](c3ccc(-c4cccnc4)cc3)[C@H]2C1", "inhibition": "104% (active)"},
      {"smiles": "Cc1ccccc1S(=O)(=O)Nc1ccc2c(c1)C(=O)N(C)[C@H]1CC[C@@H](CC(=O)O)O[C@H]1CO2", "inhibition": "13.1% (inactive)"},
      {"smiles": "Cc1ccccc1-c1ccc2c(c1)O[C@H](CN(C)C)[C@@H](C)CN([C@H](C)CO)S2(=O)=O", "inhibition": "30% (inactive)"},
      {"smiles": "CCCC#Cc1ccc2c(c1)O[C@@H](CN(C)C(=O)CC)[C@H](C)CN([C@H](C)CO)S2(=O)=O", "inhibition": "68.6% (inactive)"},
      {"smiles": "O=C(C[C@H]1CC[C@@H]2[C@H](COC[C@H](O)CN2S(=O)(=O)c2ccc(F)cc2)O1)NCCN1CCCCC1", "inhibition": "7.58% (inactive)"},
      {"smiles": "Cc1noc(C)c1NC(=O)Nc1ccc2c(c1)C(=O)N([C@H](C)CO)C[C@@H](C)[C@H](CN(C)C(=O)Nc1cccc3ccccc13)OCCCC[C@@H](C)O2", "inhibition": "80.3% (inactive)"},
      {"smiles": "CN1c2ccc(C3=CCCCC3)cc2[C@H]2[C@H](CCN2S(=O)(=O)c2ccccc2)[C@@H]1CO", "inhibition": "86.7% (inactive)"},
      {"smiles": "O=C(CN1CCOCC1)N[C@@H]1CC[C@H](CCNS(=O)(=O)c2ccccc2F)O[C@H]1CO", "inhibition": "2.08% (inactive)"},
      {"smiles": "Cc1ccc(S(=O)(=O)N(C)C[C@@H]2OCCCC[C@@H](C)Oc3ccc(NS(=O)(=O)c4ccccc4)cc3C(=O)N([C@H](C)CO)C[C@@H]2C)cc1", "inhibition": "55% (inactive)"},
      {"smiles": "Cc1cc(C(=O)Nc2ccc3c(c2)C(=O)N(C)[C@@H]2CC[C@H](CC(=O)NC4CCCC4)O[C@@H]2CO3)no1", "inhibition": "-62.2% (inactive)"},
      {"smiles": "O=S(=O)(Cc1ccccc1)N1CCCCN2[C@@H](CO)[C@H](c3ccc(-c4cccnc4)cc3)[C@@H]2C1", "inhibition": "106% (active)"},
      {"smiles": "COc1ccc(-c2ccc3c(c2)[C@@H]2[C@@H](CCN2S(=O)(=O)c2ccccc2F)[C@H](CO)N3)cc1", "inhibition": "36.8% (inactive)"},
      {"smiles": "COCC(=O)Nc1ccc2c(c1)[C@H]1C[C@H](CC(=O)NCc3ccc(OC)cc3)O[C@@H](CO)[C@H]1O2", "inhibition": "4.09% (inactive)"},
      {"smiles": "CO[C@@H]1CC[C@@H]2CCOc3ccc(C#N)cc3C(=O)N(C)C[C@H](c3ccccc3)CC(=O)N(C)C[C@H]1O2", "inhibition": "5.08% (inactive)"},
      {"smiles": "C/C=C/c1ccc2c(c1)O[C@@H](CN(C)C(=O)c1ccccn1)[C@H](C)CN([C@@H](C)CO)S2(=O)=O", "inhibition": "11.4% (inactive)"},
      {"smiles": "COc1ccc(S(=O)(=O)Nc2ccc3c(c2)CC(=O)N([C@@H](C)CO)C[C@H](C)[C@@H](CN(C)Cc2ccc(C(=O)O)cc2)O3)cc1", "inhibition": "-13.7% (inactive)"},
      {"smiles": "O=C(Nc1ccccc1)N1C[C@H]2[C@@H](c3ccccc31)[C@@H](CO)N2Cc1cocn1", "inhibition": "65% (inactive)"},
      {"smiles": "C[C@@H]1CN([C@@H](C)CO)S(=O)(=O)c2ccc(C#Cc3ccncc3)cc2O[C@@H]1CN(C)S(=O)(=O)c1ccccc1", "inhibition": "11.5% (inactive)"},
      {"smiles": "O=C([C@@H]1[C@@H](CO)[C@@H]2Cn3c(ccc(-c4ccccc4F)c3=O)[C@H]1N2C(=O)C1CCC1)N1CCCCC1", "inhibition": "-49% (inactive)"},
      {"smiles": "O=C(CN1CCOCC1)N1CCCCN2[C@@H](CO)[C@H](c3ccc(-c4ccccc4)cc3)[C@@H]2C1", "inhibition": "112% (active)"},
      {"smiles": "O=C(Nc1ccc2c(c1)[C@@H]1C[C@H](CC(=O)N3CCOCC3)O[C@@H](CO)[C@@H]1O2)c1ccc2c(c1)OCO2", "inhibition": "103% (active)"},
      {"smiles": "C[C@H]1CN([C@@H](C)CO)C(=O)Cc2cc(NS(=O)(=O)c3ccccc3)ccc2O[C@H]1CN(C)Cc1ccc(C(=O)Nc2ccccc2N)cc1", "inhibition": "48% (inactive)"},
      {"smiles": "COc1cccc(S(=O)(=O)N2C[C@@H](O)COC[C@H]3O[C@H](CC(=O)N4CCCCC4)CC[C@@H]32)c1", "inhibition": "25.3% (inactive)"},
      {"smiles": "O=C(c1cccnc1)N1C[C@H]2[C@@H](c3ccccc31)[C@H](CO)N2C(=O)C1CCCCC1", "inhibition": "19.5% (inactive)"},
      {"smiles": "C/C=C/c1ccc([C@H]2[C@@H](CNC(=O)NC(C)C)N(C(=O)C3CCC3)[C@H]2CO)cc1", "inhibition": "7.28% (inactive)"},
      {"smiles": "C[C@@H]1CN([C@H](C)CO)S(=O)(=O)c2ccc(C#CCC3CCCC3)cc2O[C@H]1CN(C)C(=O)CC1CC1", "inhibition": "119% (active)"},
      {"smiles": "Cc1ccc(-c2ccc3c(c2)O[C@H](CN(C)C)[C@@H](C)CN([C@@H](C)CO)S3(=O)=O)cc1", "inhibition": "71.8% (inactive)"},
      {"smiles": "C[C@H]1CN([C@@H](C)CO)C(=O)c2cc(NS(=O)(=O)c3cn(C)cn3)ccc2O[C@H]1CN(C)CC1CCCCC1", "inhibition": "3.71% (inactive)"}
    ]}
  ]
}
